From publication PMC8384837, “Expanding the binding specificity for RNA recognition by a PUF domain”
Numbering of substitutions follows the chain as printed.

Tests used:
Assay in all cases: yeast three-hybrid, YBZ-1, SC-Leu-His + 0.5 mM 3-AT, 4 days
Details in all cases: tags: N-Gal4 AD-HA kept; label: inside an RPR1-promoter hybrid RNA with tandem MS2 sites; ssRNA
[1] = target: PUM1 PUF domain R8-GYR (Homo sapiens, UniProt Q14671 828-1176, N1122G;Q1126R)
Summary of the method: (§1)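 The interaction score is the logarithmic change in variant frequency from input to selection. It uses log2, with a pseudocount of 1 for absent variants, and frequencies came from PCR-amplified, Illumina-sequenced repeat regions. The libraries were Pumilio-1 PUF domains randomized at the three base-contacting residues per repeat, co-expressed with matching RNA elements in strain YBZ-1 (LexA–MS2 coat fusion, HIS3 reporter). Plating lasted four days on SC-Leu (input) or SC-Leu-His + 0.5 mM 3-AT (selection).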

[2] = target: PUM1 PUF domain R8-RHW (Homo sapiens, UniProt Q14671 828-1176, N1122R;Y1123H;Q1126W)
Summary of the method: as §1

[3] = target: PUM1 PUF domain R8-KRK (Homo sapiens, UniProt Q14671 828-1176, N1122K;Y1123R;Q1126K)
Summary of the method: as §1

[4] = target: PUM1 PUF domain R8-RFY (Homo sapiens, UniProt Q14671 828-1176, N1122R;Y1123F;Q1126Y)
Summary of the method: as §1

[5] = target: T1, PUM1 PUF domain R6-IFC (Homo sapiens, UniProt Q14671 828-1176, N1043I;Y1044F;Q1047C)
T1 sequence: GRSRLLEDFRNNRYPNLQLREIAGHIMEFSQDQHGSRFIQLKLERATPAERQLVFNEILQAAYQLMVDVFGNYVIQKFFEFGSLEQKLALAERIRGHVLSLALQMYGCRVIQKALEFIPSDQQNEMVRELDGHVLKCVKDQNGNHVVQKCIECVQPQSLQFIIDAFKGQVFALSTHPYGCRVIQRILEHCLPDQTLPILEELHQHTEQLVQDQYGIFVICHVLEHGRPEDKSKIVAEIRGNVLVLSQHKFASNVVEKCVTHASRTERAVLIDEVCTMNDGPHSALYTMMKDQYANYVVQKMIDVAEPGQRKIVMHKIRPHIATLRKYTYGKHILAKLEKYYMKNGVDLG
Summary of the method: as §1

[6] = target: PUM1 PUF domain R1-YGR (Homo sapiens, UniProt Q14671 828-1176, S863Y;R864G;Q867R)
Summary of the method: as §1

[7] = target: PUM1 PUF domain R3-SAE (Homo sapiens, UniProt Q14671 828-1176, C935S;R936A;Q939E)
Summary of the method: as §1

[8] = target: PUM1 PUF domain R4-DFL (Homo sapiens, UniProt Q14671 828-1176, N971D;H972F;Q975L)
Summary of the method: as §1

[9] = target: PUM1 PUF domain R3-PHH (Homo sapiens, UniProt Q14671 828-1176, C935P;R936H;Q939H)
Summary of the method: as §1

[10] = target: PUM1 PUF domain R7-ARR (Homo sapiens, UniProt Q14671 828-1176, S1079A;N1080R;E1083R)
Summary of the method: as §1

[11] = target: PUM1 PUF domain R2-DWC (Homo sapiens, UniProt Q14671 828-1176, N899D;Y900W;Q903C)
Summary of the method: as §1

[12] = target: PUM1 PUF domain R4-PYS (Homo sapiens, UniProt Q14671 828-1176, N971P;H972Y;Q975S)
Summary of the method: as §1

[13] = target: PUM1 PUF domain R4-FNC (Homo sapiens, UniProt Q14671 828-1176, N971F;H972N;Q975C)
Summary of the method: as §1

[14] = target: PUM1 PUF domain R4-PFL (Homo sapiens, UniProt Q14671 828-1176, N971P;H972F;Q975L)
Summary of the method: as §1

[15] = target: PUM1 PUF domain R4-SHS (Homo sapiens, UniProt Q14671 828-1176, N971S;Q975S)
Summary of the method: as §1

[16] = target: T2, PUM1 PUF domain R6-GWE (Homo sapiens, UniProt Q14671 828-1176, N1043G;Y1044W;Q1047E)
T2 sequence: T1 sequence with I216G, F217W, C220E
Summary of the method: as §1

[17] = target: PUM1 PUF domain R1-RCT (Homo sapiens, UniProt Q14671 828-1176, S863R;R864C;Q867T)
Summary of the method: as §1

[18] = target: PUM1 PUF domain R7-DNV (Homo sapiens, UniProt Q14671 828-1176, S1079D;E1083V)
Summary of the method: as §1

[19] = target: PUM1 PUF domain R7-RSW (Homo sapiens, UniProt Q14671 828-1176, S1079R;N1080S;E1083W)
Summary of the method: as §1

[20] = target: PUM1 PUF domain R7-EPG (Homo sapiens, UniProt Q14671 828-1176, S1079E;N1080P;E1083G)
Summary of the method: as §1

GGCUAGAACUAGUGGAUCCCCCGGCGCCCGGCGGCUCGAGCCCGGGUAAGCGUAAAUAGUCUGCAUGCCGCCGGGCGCCAUGCCUGCAGGUCGACUCUAGAAAACAUG
binding signal [1]: 5.09 log2 enrichment (interaction score)
binding signal [2]: 4.05 log2 enrichment (interaction score)
binding signal [3]: 4.95 log2 enrichment (interaction score)
binding signal [4]: 5.49 log2 enrichment (interaction score)

GGCUAGAACUAGUGGAUCCCCCGGCGCCCGGCGGCUCGAGCCCGGGUAAGUGAAAAUAGUCUGCAUGCCGCCGGGCGCCAUGCCUGCAGGUCGACUCUAGAAAACAUG
binding signal [5]: 5.44 log2 enrichment (interaction score)

GGCUAGAACUAGUGGAUCCCCCGGCGCCCGGCGGCUCGAGCCCGGGUAAGUGUAAAUCGUCUGCAUGCCGCCGGGCGCCAUGCCUGCAGGUCGACUCUAGAAAACAUG
binding signal [6]: 5.61 log2 enrichment (interaction score)

GGCUAGAACUAGUGGAUCCCCCGGCGCCCGGCGGCUCGAGCCCGGGUAAGUGUAAGUAGUCUGCAUGCCGCCGGGCGCCAUGCCUGCAGGUCGACUCUAGAAAACAUG
binding signal [7]: 4.99 log2 enrichment (interaction score)

GGCUAGAACUAGUGGAUCCCCCGGCGCCCGGCGGCUCGAGCCCGGGUAAGUGUAAAUAGUCUGCAUGCCGCCGGGCGCCAUGCCUGCAGGUCGACUCUAGAAAACAUG
binding signal [1]: 5.16 log2 enrichment (interaction score)
binding signal [8]: 5.04 log2 enrichment (interaction score)
binding signal [9]: 4.19 log2 enrichment (interaction score)
binding signal [2]: 2.9 log2 enrichment (interaction score)
binding signal [3]: 3.65 log2 enrichment (interaction score)

GGCUAGAACUAGUGGAUCCCCCGGCGCCCGGCGGCUCGAGCCCGGGUAAGUCUAAAUAGUCUGCAUGCCGCCGGGCGCCAUGCCUGCAGGUCGACUCUAGAAAACAUG
binding signal [10]: 3.14 log2 enrichment (interaction score)

GGCUAGAACUAGUGGAUCCCCCGGCGCCCGGCGGCUCGAGCCCGGGUAAGUGUAAAAAGUCUGCAUGCCGCCGGGCGCCAUGCCUGCAGGUCGACUCUAGAAAACAUG
binding signal [11]: 7.69 log2 enrichment (interaction score)

GGCUAGAACUAGUGGAUCCCCCGGCGCCCGGCGGCUCGAGCCCGGGUAAGUGUAAUUAGUCUGCAUGCCGCCGGGCGCCAUGCCUGCAGGUCGACUCUAGAAAACAUG
binding signal [9]: 2.2 log2 enrichment (interaction score)

GGCUAGAACUAGUGGAUCCCCCGGCGCCCGGCGGCUCGAGCCCGGGUAAGUGUAUAUAGUCUGCAUGCCGCCGGGCGCCAUGCCUGCAGGUCGACUCUAGAAAACAUG
binding signal [12]: 5.95 log2 enrichment (interaction score)
binding signal [8]: 2.93 log2 enrichment (interaction score)
binding signal [13]: 3.02 log2 enrichment (interaction score)
binding signal [14]: 4.21 log2 enrichment (interaction score)
binding signal [15]: 6.15 log2 enrichment (interaction score)

GGCUAGAACUAGUGGAUCCCCCGGCGCCCGGCGGCUCGAGCCCGGGUAAGUGUACAUAGUCUGCAUGCCGCCGGGCGCCAUGCCUGCAGGUCGACUCUAGAAAACAUG
binding signal [12]: 5.7 log2 enrichment (interaction score)

GGCUAGAACUAGUGGAUCCCCCGGCGCCCGGCGGCUCGAGCCCGGGUAAGUGGAAAUAGUCUGCAUGCCGCCGGGCGCCAUGCCUGCAGGUCGACUCUAGAAAACAUG
binding signal [16]: 5.02 log2 enrichment (interaction score)

GGCUAGAACUAGUGGAUCCCCCGGCGCCCGGCGGCUCGAGCCCGGGUAAGUGUAAAUUGUCUGCAUGCCGCCGGGCGCCAUGCCUGCAGGUCGACUCUAGAAAACAUG
binding signal [6]: 6.42 log2 enrichment (interaction score)
binding signal [17]: 4.25 log2 enrichment (interaction score)

GGCUAGAACUAGUGGAUCCCCCGGCGCCCGGCGGCUCGAGCCCGGGUAAGUUUAAAUAGUCUGCAUGCCGCCGGGCGCCAUGCCUGCAGGUCGACUCUAGAAAACAUG
binding signal [18]: 3.87 log2 enrichment (interaction score)
binding signal [19]: 2.57 log2 enrichment (interaction score)
binding signal [10]: 3.69 log2 enrichment (interaction score)
binding signal [20]: 3.69 log2 enrichment (interaction score)

GGCUAGAACUAGUGGAUCCCCCGGCGCCCGGCGGCUCGAGCCCGGGUAAGUGUAAAUGGUCUGCAUGCCGCCGGGCGCCAUGCCUGCAGGUCGACUCUAGAAAACAUG
binding signal [6]: 2.18 log2 enrichment (interaction score)
binding signal [17]: 3.84 log2 enrichment (interaction score)
